Source: PubChem
IL1B secr inh: qHTS for Inhibitors of Inflammasome Signaling: IL-1-beta AlphaLISA Primary Screen; activity change, % at 57.5 µM; THP-1 LPS/ATP IL-1B secretion, AlphaLISA, 16 h; hits give low values; 360,000 tested, 4.7% active; AID 743279, 2014; in the data active = activity change below about -50%; inconclusive = mostly about -30% to -49%
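THP-1 cells pretreated 1 hr with compounds (up to 57.5 uM final), then stimulated with LPS (250 ng/mL final) plus ATP (1.25 mM final); secreted IL-1B measured by AlphaLISA after 16 hr, decreased signal indicating inhibition.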
LDHA block: qHTS assay for inhibitors of human lactate dehydrogenase; L-lactate dehydrogenase A chain (Homo sapiens), P00338; purified LDHA, NADH/diaphorase-resazurin fluorescence; hits give low values; activity change, % (values are at about 110 or 230 µM); 480,000 tested, 0.15% active; AID 1347041, 2019; in the data active = activity change below about -30%; inconclusive = mostly about -25% to -30%;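 also: plate controls were DMSO wells for no effect and wells without enzyme for full effect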
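Human LDH5 at 2 nM final in Tris HCl pH 7.4 with 0.06 mM NADH and 0.2 mM pyruvate, reacted 5 minutes at room temperature. Remaining NADH coupled via diaphorase/resazurin; resorufin fluorescence read at 0 and 20 minutes, normalized to enzyme-free and DMSO wells.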
RORg inh: qHTS for inhibitors of ROR gamma transcriptional activity. Nuclear receptor ROR-gamma (Mus musculus), P51450. Drosophila S2 Gal4-RORgamma UAS-luciferase reporter, 20 h. Potency, µM (top dose mostly 53.6 µM), inactives show at the top dose activity change, negative = inhibition, hits mostly inhibitors. 310,000 tested, 5.4% active; also: potency is read from the fitted curve at half-maximal effect; nearly all actives have a fitted effect of over 60% in size
Target sequence (P51450 whole entry, looked up, the tested form may be a part): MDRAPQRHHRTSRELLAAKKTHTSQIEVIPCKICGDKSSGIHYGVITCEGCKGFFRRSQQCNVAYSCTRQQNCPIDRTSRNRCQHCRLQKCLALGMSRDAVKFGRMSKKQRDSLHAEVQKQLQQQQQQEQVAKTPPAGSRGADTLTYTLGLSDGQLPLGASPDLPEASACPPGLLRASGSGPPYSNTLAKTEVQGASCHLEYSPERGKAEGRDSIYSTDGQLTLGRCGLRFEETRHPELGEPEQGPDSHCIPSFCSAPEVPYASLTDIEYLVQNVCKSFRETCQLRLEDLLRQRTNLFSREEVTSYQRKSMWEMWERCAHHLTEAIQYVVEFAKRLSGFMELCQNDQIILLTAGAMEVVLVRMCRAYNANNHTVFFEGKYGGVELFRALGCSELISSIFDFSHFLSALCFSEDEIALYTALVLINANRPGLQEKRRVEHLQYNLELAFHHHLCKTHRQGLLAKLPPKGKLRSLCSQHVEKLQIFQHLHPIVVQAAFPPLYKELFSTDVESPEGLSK
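Using a luciferase readout, inhibitors were identified by reduced reporter activity in Drosophila cells coexpressing a copper-inducible Gal4–ROR gamma fusion and UAS-driven Photinus luciferase, incubated 20 hr after 700 uM copper sulfate.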
TDP1 cell CPT: qHTS for Inhibitors of human tyrosyl-DNA phosphodiesterase 1 (TDP1): qHTS in cells in presence of CPT. 420,000 tested, 12% active. chicken DT40 Tdp1-/-;hTDP1 cells + 20 nM CPT, ATP luminescence, 48 h. Potency, µM (highest dose often 46.2 µM), for inactives: at the top dose activity change, negative = growth inhibition, most hits filed as inhibitors; also: potency is read from the fitted curve at half-maximal effect; nearly all actives have a fitted effect of over 55% in size
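Cell growth measured by CellTiter-Glo luminescence after a minimum 48 h, 37 C compound exposure with 20 nM CPT in Tdp1-knockout DT40 cells stably expressing hTDP1, seeded 400/well; qHTS titration format.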
DT40 TDP1 no CPT: qHTS for Inhibitors of human tyrosyl-DNA phosphodiesterase 1 (TDP1): qHTS in cells in absence of CPT. DT40 Tdp1-/- hTDP1 cells, no CPT, ATP luminescence, 48 h. 420,000 tested, 15% active. Potency, µM (top dose mostly 46.2 µM), without a hit: at the highest dose activity change, negative = growth inhibition, actives largely listed as inhibitors. AID 686978, 2013; also: potency is read from the fitted curve at half-maximal effect; nearly all actives have a fitted effect of over 55% in size
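A cellular qHTS used chicken DT40 cells lacking endogenous Tdp1 but carrying stably transfected human TDP1. Compounds were applied without camptothecin, and cell growth kinetics were judged by ATP-dependent luminescence after ≥48 hr.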
Gal4-VP16 FLuc: VP16 counterscreen qHTS for inhibitors of ROR gamma transcriptional activity | Drosophila S2 Gal4-VP16 UAS-luciferase, luminescence, 20 h | Potency, µM (highest dose often 53.6 µM), for the others: top-dose activity, negative = inhibition, most hits filed as inhibitors | 310,000 tested, 3.5% active | AID 2546, 2010;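 also: Gal4-VP16 expression switched on by copper sulfate through the metallothionein promoter; potency is read from the fitted curve at half-maximal effect; nearly all actives have a fitted effect of over 50% in size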
* = called active by the depositor; ? = inconclusive; · = no result shown; [ ] = remark or other dose. Compounds with a hit are over-represented: about 18% of the library has one in this group of screens. Unless noted, calls follow the shape of the dose curve; as a rule, active = well fitted curve in the direction sought with a large enough effect; inconclusive = small, poorly fitted or top-dose-only effect, or another doubt; inactive = no such curve, though single readings can be large; an effect the other way counts as inactive or inconclusive. Unless noted, % is scaled to controls: 0 for no effect and ±100 for the full control effect.

SMILES	IL1B secr inh	LDHA block	RORg inh	TDP1 cell CPT	DT40 TDP1 no CPT	Gal4-VP16 FLuc
COc1ccc(-n2c(/C=C/c3ccc(O)c(OC)c3)nc3ccccc3c2=O)cc1	-67*	0	24%	21µM*	26µM*	5%
COc1ccccc1-n1c(/C=C/c2ccccn2)nc2ccccc2c1=O	·	-9	-7%	?	?	?
c1cc2c(cc1[C@H]1OC[C@@H]3[C@H]1CO[C@H]3c1ccc3c(c1)OCO3)OCO2	·	·	40%	-45%	-39%	-22%
C[C@H](CCC(=O)O)C[C@H](C)C[C@H](C)C(=O)/C=C(\O)[C@H](C)C[C@H](C)C/C=C/[C@@H](C)[C@@H](O)[C@@H](C)[C@@H](O)C[C@@H]1CC[C@@](C)(C2CC[C@@](C)([C@@H](C)O)O2)O1 (stereo partly specified)	·	·	?	·	·	6.3µM*
c1cc(CN2CCC3(CCNCC3)CC2)ccn1	·	·	-19%	-1%	-2%	-11%
Cc1ccc(-n2c(/C=C/c3ccc(Br)s3)nc3ccccc3c2=O)cc1	·	-4	·	23µM*	21µM*	·
c1csc(CN2CC[C@@]3(CCCNC3)C2)n1	·	·	-18%	1%	-12%	-10%
C[C@H](N)C(=O)c1ccccc1	·	·	·	-10%	-14%	·
N#CC(C#N)=NNc1ccc([N+](=O)[O-])cc1	-91*	-2	?	21µM*	23µM*	?
C[C@]12CC[C@H](O)CC1=CCC1C2CC[C@]2(C)C(=O)CC[C@@H]12 (stereo partly specified)	·	·	-16%	30µM*	30µM*	3%
CC[C@@H](O)C[C@H]1CCC[C@@]2(C[C@@H]3OC(=O)/C=C/[C@@](C)(O)[C@@H](O)[C@H](C)[C@@H](O)[C@H](OC4CCC(N(C)C)C(C)O4)[C@@H](O)[C@](C)(O)CCCCC/C=C/[C@@H]4CC(C)(C)O[C@@]4(O)C[C@H](O2)[C@H]3C)O1 (stereo partly specified)	-56*	2	·	0.016µM*	0.15µM*	·
CCCCCCC(=O)N/N=C/c1c(O)n(C(C)CC)c(=S)[nH]c1=O (stereo unspecified)	220	-7	10µM*	13µM*	9.2µM*	?
Cc1ccc(NC(=O)CN2C(=O)CN=C(c3ccccc3)c3ccccc32)c(C)c1	·	-12	·	?	?	·
COc1ccc(NC(=O)CCn2cc(C)c3ccccc32)cc1	-27	-2	32%	-23%	?	23%
O=C(C1CCN(S(=O)(=O)c2ccc(Br)s2)CC1)N1CCN(c2cccc(C(F)(F)F)c2)CC1	·	1	·	23µM*	6.5µM*	·
N#Cc1cc2c(nc1SCC(=O)Nc1ccc(Cl)c(C(F)(F)F)c1)C1CCN2CC1	·	-1	·	21µM*	12µM*	·
CCCCCCNc1nc(OC)nc(N2CC3CC(C2)c2cccc(=O)n2C3)n1 (stereo unspecified)	-22	0	4%	?	?	-13%
COc1nc(N)nc2c1ncn2[C@@H]1O[C@H](CO)[C@@H](O)[C@@H]1O	·	·	-3%	?	-26%	3%
C=CC[C@]1(O)CC[C@H]2[C@@H]3CCC4=CCCC[C@@H]4[C@H]3CC[C@@]21C	·	·	·	-29%	0%	·
O=C(N/N=C/c1c(O)n(Cc2ccccc2)c(=O)[nH]c1=O)c1ccccc1O	32	-18	11µM*	5%	-27%	?
CCOc1nc(NC(C)C)nc(N2CC3CC(C2)c2cccc(=O)n2C3)n1 (stereo unspecified)	15	-4	5%	18µM*	?	-5%
CC1=CC2/C=C(\C)CCC(O)C(O)/C=C/C(=O)C23C(=O)NC(CC(C)C)C3C1C (stereo unspecified)	-106*	-3	5µM*	3.7µM*	1.8µM*	7.1µM*
C[C@@H]1O[C@@H](O[C@@H]2C=C3CC[C@@H]4C(CC[C@]5(C)[C@@H](c6ccc(=O)oc6)CC[C@]45O)[C@@]3(C)CC2)[C@H](O)[C@H](O)[C@H]1O (stereo partly specified)	-56*	1	·	0.16µM*	0.16µM*	·
